The list is not random: actives were taken first. Their share in the collection is about 1.7%.
PABP FP inh – PABP poly(A) RNA binding inhibitors, primary screen, biochemical, fluorescence polarization, uHTS; AID 2014, 2009; Polyadenylate-binding protein 1 (Homo sapiens), P11940; calls only at 35 µM; 1% of 290,000 active;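 also: calls also rest on retests at 20 µM and on dose response follow-up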
eIF4H inh – human eIF4H binding inhibitors, primary screen, translation initiation inhibitor project, biochemical, uHTS, fluorescence polarization; 0.94% of 290,000 active; eIF4H fluorescence polarization binding assay; inhibition, % at 35 µM; Eukaryotic translation initiation factor 4H (Homo sapiens), Q15056; AID 2012, 2009;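 also: calls also rest on retests at 20 µM and on dose response follow-up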
MLLE-PAM2 inh – inhibitors of PABP1 MLLE–PAM2 peptide binding, primary screen, biochemical, fluorescence polarization, FITC-PAM2, GST-MLLE; 0.36% of 360,000 active; inhibition, % at 20 µM; AID 588489, 2011; in the data active = inhibition above about 35%, passing the limit was not always enough;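 also: plate controls were DMSO wells with GST-MLLE for no effect and wells lacking GST-MLLE protein for full effect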
eIF4E-4G inh – eIF4E–eIF4G protein interaction inhibitors, primary screen, biochemical, uHTS, TR-FRET, eIF4GI fragment | inhibition, % at 21.7 µM | 0.37% of 220,000 active | TR-FRET eIF4E-eIF4GI(517-606) binding, 2 h;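 active = inhibition above about 30%, limit read from the data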;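 also: 0% = full FRET control wells and 100% = background wells lacking eIF4GI fragment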
EBV gp42 inh – Epstein-Barr virus gp42 inhibitors, primary screen, biochemical, uHTS, fluorescence polarization | Glycoprotein 42 (Epstein-Barr virus (strain AG876)), Q1HVG2 | Fluorescence polarization binding assay, mP read-out | inhibition, % (tested at 21.74 µM) | 0.42% of 220,000 active | AID 1085, 2008; in the data active = inhibition above about 50%
The depositor's hits bear a star; i = inactive; ? = inconclusive; / = not tested or not shown; + = active, no number; [ ] = remark or other dose. Unless noted, no rule for the calls is given here.

SMILES	PABP FP inh	eIF4H inh	MLLE-PAM2 inh	eIF4E-4G inh	EBV gp42 inh
O=C(Cn1c(=O)oc2cc(S(=O)(=O)N3CCCC3)ccc21)Nc1ccccn1	/	/	6.4	/	/
O=C(Oc1ccc(-n2cnnn2)cc1)c1ccccc1	i	70.6*	-5.5	2.2	-10.0
O=C(O)c1ccccc1Nc1cc(Cl)c2nonc2c1[N+](=O)[O-]	i	11.0	41.8*	/	/
CCSc1nc(-c2cccs2)nc2ccccc12	i	7.2	-5.9	2.1	-7.8
Cc1ccc(N2C(=O)CC(Sc3ccccc3C(=O)O)C2=O)c([N+](=O)[O-])c1 (configuration not stated)	i	2.0	37.7*	2.2	-21.2
CC(O)[C@H]1CNC(=O)C(=O)N1CCCCC1CCCCC1 (some centres not stated)	i	7.6	-10.5	-6.3	-14.0
COc1cc(/C=C/C(=O)Nc2ccc(C)cc2)cc(OC)c1OC	i	1.6	6.1	2.4	-13.7
Cc1ccsc1C(=O)C1CCCN(Cc2cc(F)ccc2-n2cccn2)C1 (configuration not stated)	i	0.9	-17.2	0.7	-11.6
Cc1ccc(Cl)cc1NC(=O)Nc1cccs1	i	25.5	4.5	-4.2	-1.7
O=C(NC1CCCC1)c1cnc2n(c1=O)CCS2	i	-7.8	0.6	95.2*[fluorescence artefact?]	-12.2
CN1CCc2nc(NC(=O)c3cccc(OC(F)F)c3)sc2C1	+	73.9*	-64.2	1.4	-13.3
O=C1C=C(O)c2cccc3cccc1c23	+	57.8*	70.2*	/	/
COc1ccc(NC(=O)CS(=O)c2cccc(C(F)(F)F)c2)cc1 (configuration not stated)	i	0.6	-6.4	/	/
Cc1nc2ncccn2c1-c1csc(NCc2ccco2)n1	+	72.9	24.6	1.1	0.1
COc1ccc(-c2cc3c(c4c2ccn4C)C2CCC3C2)cc1OC (configuration not stated)	/	/	-5.3	/	/
COC(=O)c1sc2nc(CSc3ccc(Br)cc3)[nH]c(=O)c2c1C	+	51.2*	-38.7	-1.9	-38.3
Cc1ccc(S(=O)(=O)Nc2ccc(O)c(Sc3ncn[nH]3)c2)cc1	i	3.8	-1.5	0.6	-3.7
O=C1N/C(=C/c2cccn2-c2ccc(F)cc2)C(=O)N1Cc1ccccc1	i	-8.3	-11.5	-2.1	-19.2
COc1cc(NC(=O)CCc2c(C)[nH]c(=O)c(C#N)c2C)cc(OC)c1	i	-0.9	-0.5	/	/
O=C(O)c1cc(O)c2c(c1)[C@H]([C@H]1c3cc(C(=O)O)cc(O)c3C(=O)c3c(O[C@@H]4O[C@H](CO)[C@@H](O)[C@H](O)[C@H]4O)cccc31)c1cccc(OC3O[C@H](CO)[C@@H](O)[C@H](O)[C@H]3O)c1C2=O (some centres not stated)	/	/	51.9*	/	/
COc1ccccc1NC(=O)CC12CC3CC(CC(Br)(C3)C1)C2	i	-5.6	7.1	/	/

Compound activity: PubChem, several laboratories
